From PubChem BioAssay AID434970 (Sanford-Burnham Center for Chemical Genomics, 2010)
The campaign covered roughly 11,000 compounds. About 310 (2.8%) were called active. Rule as the data show it: active = activity change below about -85%; inactive = the rest. Shown is part of a subset that was picked to be rich in actives.

The molecules below were run on intestinal alkaline phosphatase [Mus musculus] (assay: activators of mouse IAP, confirmation, biochemical, luminescence, single concentration (AID 434970)). Conditions: purified mouse IAP, CDP-Star luminescence, 30 min, at 10 µM; activation factor: measured here: IAP activation factor, stronger effect = higher value; activity change, negative = activation: stronger effect = lower value.

Row | Structure (SMILES) | activation factor | activity change, negative = activation
1 | COc1ccc(CNC(=S)Nc2cccc(Cl)c2)cc1 | 1.25 | -24.7% (inactive)
2 | C[C@H](CO)N1C[C@H](C)[C@H](CN(C)S(=O)(=O)c2ccccc2)Oc2ccc(NC(=O)NC3CCCCC3)cc2CC1=O | 1.71 | -71.4% (inactive)
3 | Cc1cccc(NC(=O)C2=C(O)c3ccccc3N(C)S2(=O)=O)c1 | 0.998 | 0.2% (inactive)
4 | CN(C)C(=O)CCc1ccc2c3c([nH]c2c1)[C@]1(C)[C@@H](C(=O)N2CCOCC2)C[C@H](CC(=O)NCCc2ccccn2)C(=O)N1CC3 | 1.02 | -2.25% (inactive)
5 | CCCCNC(=O)C(C1CCCCC1)N(CCN(C)C)C(=O)CCCN1C(=O)NC(c2ccc(-c3ccccc3)cc2)C(C(=O)OCc2ccccc2)=C1C (centres undefined) | 2.49 | -148% (active)
6 | Cc1cc(Cn2nc(-c3ccccc3)cc2C(=O)NCc2cccc(Br)c2)on1 | 3.29 | -230% (active)
7 | O=C1Nc2ccccc2C(O)(C(=O)NC2CC2)N1c1ccc(Cl)c(Cl)c1 (centres undefined) | 0.911 | 8.85% (inactive)
8 | FC(F)Sc1ccc(NC(=S)NC2CCC(NC(=S)Nc3ccc(SC(F)F)cc3)CC2)cc1 (centres undefined) | 2.35 | -135% (active)
9 | CCOC(=O)c1cnn(-c2ccc(Cl)cc2)c1C1CCN(C(=O)OC(C)(C)C)CC1 | 1.12 | -12.1% (inactive)
10 | COc1ccccc1C(=O)N1CCN=C1c1ccccc1 | 0.974 | 2.55% (inactive)
11 | CC(C)OC(=O)c1cccc(NC(=O)c2ccccc2)c1 | 0.988 | 1.25% (inactive)
12 | Cc1cccc(NC(=O)C2CC(=O)n3cnnc3S2)c1 (centres undefined) | 0.843 | 15.8% (inactive)
13 | O=C(Nc1ccc2nc(-c3ccc4nc[nH]c4c3)[nH]c2c1)c1cccs1 | 1.05 | -5.3% (inactive)
14 | COc1ccc(C2CC(c3ccc(Cl)cc3)=NN2c2ccc(S(N)(=O)=O)cc2)cc1 (centres undefined) | 1.6 | -59.8% (inactive)
15 | Cc1onc(-c2ccccc2)c1C(=O)Nc1nc2c(s1)C(=O)CC(C)(C)C2 | 0.877 | 12.2% (inactive)
16 | C[C@H](CO)N1C[C@H](C)[C@@H](CN(C)S(=O)(=O)c2ccccc2)Oc2ccc(NC(=O)Nc3ccccc3)cc2C1=O | 2.62 | -162% (active)
17 | CC(C)C(NC(=S)NCc1ccccc1)C(=O)O (centres undefined) | 0.93 | 7% (inactive)
18 | Cc1cccc(-n2c(SCC(=O)Nc3ccc4c(c3)OCO4)nnc2-c2ccoc2C)c1 | 1.03 | -2.65% (inactive)
19 | CCn1c(CSc2nc3ccccc3[nH]2)nc2cc(C(=O)O)ccc21 | 0.865 | 13.6% (inactive)
20 | CC(/C=N/n1cnnc1)=C\c1ccccc1 | 1.02 | -1.9% (inactive)
21 | C=CCn1c(SCC(=O)Nc2cc(C)ccc2OC)nnc1-c1ccco1 | 1.07 | -7.4% (inactive)

Row | Structure (SMILES) | activation factor | activity change, negative = activation
22 | O=C(Oc1cccc(NC(=O)c2ccco2)c1)c1ccc(Br)c(S(=O)(=O)N2CCCCC2)c1 | 0.907 | 9.3% (inactive)
23 | Cn1c(CCN2CCOCC2)nc2cc(NC(=O)COc3ccc(Cl)cc3)ccc21 | 0.927 | 7.3% (inactive)
24 | COc1cc(C(=O)NC2CC3CCCC(C2)N3CC(=O)Nc2ccccc2)cc(OC)c1OC (centres undefined) | 1.07 | -6.8% (inactive)
25 | COc1cc(OC)c2c(-c3ccccc3)cc(=O)oc2c1C(CCN1CCOCC1)c1ccc2c(c1)OCO2 (centres undefined) | 0.932 | 6.8% (inactive)
26 | S=C(Nc1ccc(Br)cc1)NC1CCCCC1 | 1.71 | -70.7% (inactive)
27 | CCCCOC(=O)c1ccc(NC(=O)Nc2ccc(OC)c(OC)c2)cc1 | 1.64 | -63.5% (inactive)
28 | CC(C)CNC(=O)c1ccccc1NC(=O)Nc1ccccc1 | 0.949 | 5.15% (inactive)
29 | O=C(Nc1cccc(F)c1)c1ccccc1 | 1.01 | -0.8% (inactive)
30 | CCOC(=O)C1=CN(Cc2ccc(Br)cc2)S(=O)(=O)NC1C (centres undefined) | 0.968 | 3.25% (inactive)
31 | Cc1ccc(C)c(NC(=S)NC2CC3CCCC(C2)N3CC(C)C)c1 (centres undefined) | 1.24 | -23.9% (inactive)
32 | COc1cccc(NC(=O)Nc2ccc(C)c(Cl)c2)c1 | 2.17 | -117% (active)
33 | COc1ccc(OC)c(S(=O)(=O)n2ccnc2C)c1 | 0.998 | 0.15% (inactive)
34 | OCCCn1c(-c2ccccc2)n[nH]c1=S | 1.02 | -1.9% (inactive)
35 | C=CCNc1nc(Nc2ccc(OC)cc2)nc(OC)n1 | 0.992 | 0.8% (inactive)
36 | CCCc1c(O)nc(SC2CC(=O)N(c3cc(OC)ccc3OC)C2=O)[nH]c1=O (centres undefined) | 1.01 | -0.65% (inactive)
37 | Cc1c(CN2CCC(C(=O)Nc3cccc(-c4cccc(Cl)c4)c3)CC2)cnn1C | 4.12 | -312% (active)
38 | CN(C)S(=O)(=O)n1cnc(-c2ccccc2)c1-c1ccccc1 | 1.06 | -5.85% (inactive)
39 | CCC1CCCCN1CCCNC(=O)CNC(=O)Cn1ccc2ccccc2c1=O (centres undefined) | 0.926 | 7.35% (inactive)
40 | COc1ccc2c(C)c(C(=O)O)oc2c1 | 0.933 | 6.65% (inactive)
41 | Cc1ccc(N/C(N)=N/c2nc(C)cc(N3CCCCC3)n2)c(C)c1 | 4.22 | -322% (active)
42 | O=C(Nc1ccccc1)Nc1cc(Cl)cc(Cl)c1 | 3.41 | -241% (active)
